# Results filed as inconclusive are left out. Activity calls are given as the source filed them.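 The calls were made as follows, unless noted: active = growth inhibition above 25% in both replicates, a cutoff set 3 SD above the mean; inconclusive = above 25% in only one replicate; inactive = the rest.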
# What was measured:
# [1] = HUVEC growth inhibition – cell-based, human, primary screen (AID 575;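 active = viability at or below 30% in both replicate assays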;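 also: 100% = median of untreated cell wells with 0.1% DMSO on each plate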); conditions: HUVEC proliferation, CellTiter-Glo luminescence, 72 h; at 10 µM; stronger effect = lower value
# [2] = H69AR cell proliferation blockers – human, duplicate replicates, primary screen (AID 580;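 active = viability at or under a set limit in both replicates, limit being median viability minus 3 SD, cut at about 48% in these data, passing the limit was not always enough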;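 also: 100% = mean luminescence of untreated wells and 0% = no signal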); conditions: H69AR lung tumor cells viability, ATP luminescence, 72 h; at 10 µM; stronger effect = lower value
# [3] = MRP1 drug-resistance reversers in H69AR cells – cell-based, doxorubicin co-treatment, pilot screen (AID 601;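 active = viability loss from added drug above about 55%, and viability with drug at most 40%, in both replicates, limit read from the data, passing the limit was not always enough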); conditions: CellTiter-Glo, 72 h, at 10 µM; for differential viability (reversal): stronger effect = higher value
# [4] = yeast transport mutant growth inhibition pilot in 384-well plates, post-Golgi transport modulator project (AID 636; in the data active = inhibition above about 31%); conditions: absorbance 615 nm, about 18 h, stronger effect = higher value
# [5] = growth suppression of yeast trafficking mutant, preliminary HTS, modulators of trafficking downstream of Golgi apparatus project, 1536-format plate, OD 615 nm (AID 637; in the data active = inhibition above about 30%); conditions: yeast transport mutant growth, absorbance 615 nm, 18 h; stronger effect = higher value
# [6] = S. cerevisiae growth inhibition in permissive medium (OD615), pilot counter-assay for S. cerevisiae lifespan shortening project, permissive growth control (AID 705); conditions: OD615, 24 h, at 10 µM, stronger effect = higher value
# [7] = S. cerevisiae growth inhibition in restrictive medium, OD615, pilot screen, restrictive growth control, yeast lifespan reduction project (AID 706;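 active = growth inhibition above a set limit, 3 SD over mean compound inhibition, in both replicates, cut at about 43% in these data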;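 also: modified DeaD lifespan yeast strain shifted to restrictive glucose medium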); conditions: OD615, 48 h, at 10 µM, stronger effect = higher value
# [8] = doxorubicin toxicity protection in MRP-1 cells – H69AR cells, CellTiter-Glo, duplicate, MRP-1 activator project, pilot screen (AID 807;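 active = viability increase at or above a cutoff of the median across tested compounds plus 3 SD, cut at about 8.5% in these data, passing the limit was not always enough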;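 also: compound pretreatment 18-22 h then 72 h combined with doxorubicin; 0% = doxorubicin alone and 100% = vehicle without doxorubicin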); conditions: H69AR viability with doxorubicin, CellTiter-Glo luminescence; at 10 µM; stronger effect = higher value
# [9] = viability of PTEN-null HCT116 cells – cell-based, HCT116 clonal line, CellTiter-Glo, pilot screen (AID 824;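 active = viability at or below 27.92% in each of two runs, the all-compound median minus 4 SD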;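 also: 0% = 20 µM Hyamine control and 100% = vehicle cell control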); conditions: HCT116 PTEN-deleted viability, 60 h, at 10 µM, stronger effect = lower value
# [10] = RAM pathway blockade in budding yeast – dse1pr::URA3 reporter, 5-FOA selection, pilot screen (AID 869;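 active = inhibition over a set limit, the all-compound mean plus 3 SD, in both replicate runs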;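 also: 0% = DMSO wells with no growth and 100% = 10 µM 1-NA-PP1 with full growth; RAM network block rescues cells from 5-FOA so hits raise OD615 growth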); conditions: S. cerevisiae dse1pr::URA3 5-FOA growth, OD615, 2 d; at 10 µM; stronger effect = higher value; strain carries analog-sensitive mutant Cbk1 kinase
# [11] = RAM signaling pathway blockade in yeast – S. cerevisiae, Pdr1DBD-CYC8 efflux-inhibited sensitized strain, primary screen (AID 1298;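 active = RAM network inhibition above 8.4% in each of two replicates, 3 SD over the compound average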;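 also: 0% = DMSO untreated cells without growth and 100% = 10 µM 1-NA-PP1 full growth; higher means more yeast growth rescued from 5-FOA killing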); conditions: S. cerevisiae cbk1-as DSE1-URA3 strain, 5-FOA growth OD615, 2 d; at 50 µM; stronger effect = higher value
# [12] = viability of HCT116 without oncogenic beta-catenin – human colon tumor cells, pilot screen (AID 823;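 active = cell viability at or below a set limit in both duplicate runs, the limit being the all-compound median minus 4 SD, cut at about 23% in these data, passing the limit was not always enough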;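 also: 0% = wells killed by 20 µM Hyamine and 100% = untreated DMSO cell wells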); conditions: HCT116 beta-catenin knockout viability, CellTiter-Glo, 60 h; at 10 µM; stronger effect = lower value
# [13] = H69AR cells + 2 uM doxorubicin, measured here: viability with 2 uM doxorubicin, stronger effect = lower value
# [14] = H69AR cells, compound alone cytotoxicity
Structure (SMILES),viability [1],viability [2],differential viability (reversal) ([3]; H69AR cells + 2 uM doxorubicin),"viability [3, 13] [%]","viability [3, 14] [%]",inhibition [4],inhibition [5],growth inhibition [6],growth inhibition [7],viability increase [8],viability [9],inhibition [10],RAM network inhibition [11],viability [12]
CC(c1ccco1)N(C(=O)COc1ccc(Cl)cc1Cl)c1ccccn1 (configuration not stated),71.6% (inactive),76.4% (inactive),3.06% (inactive),73.3,76.4,-6.71% (inactive),-10.3% (inactive),-10.9% (inactive),-10.3% (inactive),-4.89% (inactive),65.6% (inactive),2.06% (inactive),7.28% (inactive),–
O=S(=O)(NCC(O)COCc1ccco1)c1cccs1 (configuration not stated),114% (inactive),83.7% (inactive),-0.665% (inactive),84.3,83.7,-6.62% (inactive),-5.56% (inactive),-10.3% (inactive),2.05% (inactive),-3.34% (inactive),–,1.09% (inactive),6.29% (inactive),92.8% (inactive)
COc1ccccc1-c1nc(-c2ccc(Br)cc2)no1,–,–,–,–,–,–,–,4.16% (inactive),-2.73% (inactive),-3.88% (inactive),94.1% (inactive),–,5.02% (inactive),84.2% (inactive)
Cc1ccc(C)c(N2CCN(CCCNC(=O)Cn3cc4c(n3)CCCCC4)CC2)c1,2.8% (active),–,-31.3% (inactive),68.4,37.1,-2.69% (inactive),4% (inactive),-6.4% (inactive),-0.285% (inactive),-7.67% (inactive),19.6% (active),0.495% (inactive),4.06% (inactive),–
CSc1cccc(NS(=O)(=O)c2ccc3c(c2)oc(=O)n3C)c1,–,–,–,–,–,–,–,-0.15% (inactive),7.23% (inactive),-1.75% (inactive),81% (inactive),–,4.49% (inactive),85.3% (inactive)
CN1C(=O)c2cccc(NC(=O)CCc3ccccc3)c2C1=O,–,–,–,–,–,–,–,-6.67% (inactive),1.67% (inactive),0.13% (inactive),93% (inactive),–,1.84% (inactive),99% (inactive)
CCN1CCN(c2cc(C)c3cc(NC(=O)c4cncc(Br)c4)ccc3n2)CC1,–,–,–,–,–,–,–,-4.93% (inactive),-2.12% (inactive),-6.22% (inactive),–,–,-0.98% (inactive),–
CC(c1ccco1)N(C(=O)c1ccc(S(=O)(=O)N2CCCCC2)cc1)c1ccccn1 (configuration not stated),87.5% (inactive),86% (inactive),-8.22% (inactive),94.2,86,-4.03% (inactive),1.27% (inactive),-17.7% (inactive),2.26% (inactive),-4.13% (inactive),–,1.19% (inactive),3.18% (inactive),97.4% (inactive)
COCCn1c(=O)[nH]c2cc(C(=O)NCCCN3CCN(c4ccc(F)cc4)CC3)ccc2c1=O,97.8% (inactive),100% (inactive),3.64% (inactive),96.6,100,0% (inactive),-2.38% (inactive),-12.8% (inactive),-0.415% (inactive),-0.08% (inactive),–,0.63% (inactive),8.31% (inactive),86.2% (inactive)
Cc1cc2cc(CNC(=O)C3CCCC3)ccc2n1C,–,–,–,–,–,–,–,-3.94% (inactive),-10.2% (inactive),0.45% (inactive),91% (inactive),–,2.97% (inactive),103% (inactive)
CCCc1cc(C(=O)NCCc2ccc(OC)c(OC)c2)no1,–,–,–,–,–,–,–,1.33% (inactive),4.92% (inactive),-1.89% (inactive),97.2% (inactive),–,3.29% (inactive),106% (inactive)
Cc1cc(NC(=O)CSc2nc3c(c(=O)n2CCc2ccccc2)SC(C)C3)no1 (configuration not stated),–,–,–,–,–,–,–,-12.6% (inactive),-12.3% (inactive),-1.68% (inactive),96.6% (inactive),–,5.21% (inactive),89.5% (inactive)
CN(C)c1nc2ccc(OCCN3CCCCC3)cc2s1,–,–,–,–,–,–,–,-10.8% (inactive),0.795% (inactive),-0.48% (inactive),94.3% (inactive),–,4.76% (inactive),93% (inactive)
Cc1ccc(-c2nc(CSCC(=O)N3CCN(C(=O)c4ccco4)CC3)c(C)o2)cc1,–,–,–,–,–,–,–,-4.69% (inactive),14.9% (inactive),-1.03% (inactive),76.5% (inactive),–,6.53% (inactive),76.4% (inactive)
CC(Sc1nc(N2CCOCC2)nc(N2CCOCC2)n1)C(=O)Nc1ccccc1 (configuration not stated),–,–,–,–,–,–,–,-18.4% (inactive),-21.2% (inactive),-1.56% (inactive),93.2% (inactive),–,5.6% (inactive),95.5% (inactive)
COc1ccc(-c2nc(-c3cccc(C(F)(F)F)c3)no2)cc1OC,–,–,–,–,–,–,–,-2.88% (inactive),1.6% (inactive),-0.18% (inactive),93.3% (inactive),–,7.48% (inactive),99% (inactive)
CCOc1ccc(C2Oc3nc(SC)nnc3-c3ccccc3N2C(C)=O)cc1OC (configuration not stated),–,–,–,–,–,–,–,6.18% (inactive),4.39% (inactive),-2.28% (inactive),99.8% (inactive),–,4.23% (inactive),109% (inactive)
N#Cc1nc(-c2ccc(Cl)cc2)oc1NCCc1ccccn1,102% (inactive),104% (inactive),7.66% (inactive),96,104,0.39% (inactive),5.4% (inactive),1% (inactive),0.83% (inactive),-0.49% (inactive),–,1.07% (inactive),7.29% (inactive),97.3% (inactive)
